Source: PubChem BioAssay (NCI)
Compounds without any hit were thinned out: in the full panel of roughly 79,000, 15% have a hit. Values without a mark were called inactive. Activity calls are given as the source filed them. No stated cut-off is given here; in the data, active means growth inhibition above about 70%; inactive means the rest.

Experiment: NCI Yeast Anticancer Drug Screen. Data for the rad50 strain (AID 155);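 further: 0% = growth of vehicle-only cultures of the same strain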
Conditions: S. cerevisiae rad50 strain growth inhibition; at 50.0 µM; stronger effect = higher value
Outline: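 Genetically altered yeast (DNA repair pathway); compound treatment; growth inhibition vs vehicle ctrl.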

| SMILES | growth inhibition |
| --- | --- |
| CCNc1ncnc2[nH]ncc12 | -8.2% |
| CC(=O)[C@@]1(O)CC[C@H]2[C@@H]3CC[C@@H]4CC(=O)CC[C@]4(C)[C@H]3[C@@H](O)C[C@@]21C | -19.9% |
| Cc1onc(-c2ccccc2Cl)c1C(=O)Cl | -41.3% |
| C1=NCCc2ccccc21 | 0.55% |
| CC(=O)Oc1c(Cl)cccc1-c1ccccc1 | 35.3% |
| CC(C)N1CC(=O)N2CSCC2C1=O (stereo unspecified) | 14.1% |
| S=C=Nc1ccc2ccccc2c1 | 15.3% |
| BrCc1cccc(C[P+](c2ccccc2)(c2ccccc2)c2ccccc2)c1 | 66% |
| O=C(Nc1c(Cl)cc(Cl)cc1Cl)ON=C1CCCCC1 | 1.2% |
| Cc1onc(-c2c(F)cccc2Cl)c1-c1ncc(-c2ccc(Br)cc2)o1 | -13.4% |
| CC1CC(C)S(=O)(=O)C1 (stereo unspecified) | -35% |
| Oc1ccc(CCC2CCNc3ccccc32)cc1 (stereo unspecified) | 0.35% |
| Cc1cccc(C)c1NC(=S)/N=C\c1c(O)[nH]c(=O)[nH]c1=O | -67% |
| CC1(C)CC(=O)C=C(N)C1 | 7.35% |
| Cc1cc(C)cc(OCC(=O)O)c1 | 16.6% |
| S=CN1CCCCC1 | -25.1% |
| CCC(C)C1CCC(O)CC1 (stereo unspecified) | 30.8% |
| CN(C)Cc1ccccn1 | 1.1% |
| COc1cc(C(=O)O)c(O)c(C(C)(C)C)c1 | 19.4% |

| SMILES | growth inhibition |
| --- | --- |
| CC(=O)NC(CCc1ccc(Cl)c(Cl)c1)c1cccc(O)c(=O)c1 (stereo unspecified) | 88.9% (active) |
| COC1OC(CO)C(OC)C(O)C1O (stereo unspecified) | -5.6% |
| CC1=CC(=Nc2ccc(N(C)C)cc2)C=C(C)C1=O | -14.5% |
| O=Cc1ccc(Cl)c(Cl)c1 | -3.55% |
| C=CC(=O)OC1CCC(C(C)(C)CC)CC1 (stereo unspecified) | 39.9% |
| ClCC(Cl)[C@@H]1CC2C=CC1C2 (stereo partly specified) | 2.85% |
| CC(=O)c1ccc(C)cc1 | -1.75% |
| Cc1nc(O)cc(=O)[nH]1 | 17.7% |
| C/C(Cc1ccccc1)=N\O | 3.75% |
| Nc1ncc([N+](=O)[O-])cn1 | 1.9% |
| Cn1c(=O)c2nc3c(=O)n(C)c(=O)n(C)c3nc2n(C)c1=O | -8% |
| ON1CCCC1 | -1.35% |
| CCOc1ccc2c(c1)c(C)cc(C)[n+]2CC | 4.45% |
| O=[N+]([O-])c1ccc2[nH]c(=S)n(/C=C(/c3ccc(Cl)cc3Cl)S(=O)(=O)Cc3ccc(Cl)cc3Cl)c2c1 | -5.05% |
| CN1C(=O)NC(c2ccc(Cl)cc2)(c2ccc(Cl)cc2)C1=O | 44.9% |
| CCOc1ccc(C(=O)O)cc1 | 34.8% |
| O=C1NC(=O)C(c2ccccc2)O1 (stereo unspecified) | -3.9% |
| O=c1[nH]c(=O)c2cc(Cl)cc(Cl)c2[nH]1 | -2.05% |
| CC1(C)OC2C(CO)OC(n3ccc(=O)[nH]c3=O)C2O1 (stereo unspecified) | 1.9% |

Experiment: NCI Yeast Anticancer Drug Screen. Data for the mec2-1 strain (AID 157)
Conditions: S. cerevisiae mec2-1 strain, at 50.0 µM, stronger effect = higher value
Outline: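 Each compound was tested on mec2-1 yeast, a strain altered in DNA damage repair or cell cycle control. Growth inhibition is reported relative to vehicle.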

| SMILES | growth inhibition |
| --- | --- |
| CCNc1ncnc2[nH]ncc12 | -6.45% |
| CC(=O)[C@@]1(O)CC[C@H]2[C@@H]3CC[C@@H]4CC(=O)CC[C@]4(C)[C@H]3[C@@H](O)C[C@@]21C | -1.9% |
| Cc1onc(-c2ccccc2Cl)c1C(=O)Cl | -41.3% |
| C1=NCCc2ccccc21 | 3% |
| CC(=O)Oc1c(Cl)cccc1-c1ccccc1 | 10.9% |
| CC(C)N1CC(=O)N2CSCC2C1=O (stereo unspecified) | 8.3% |
| S=C=Nc1ccc2ccccc2c1 | -12.4% |
| BrCc1cccc(C[P+](c2ccccc2)(c2ccccc2)c2ccccc2)c1 | 41.9% |
| O=C(Nc1c(Cl)cc(Cl)cc1Cl)ON=C1CCCCC1 | -19% |
| Cc1onc(-c2c(F)cccc2Cl)c1-c1ncc(-c2ccc(Br)cc2)o1 | -15.9% |
| CC1CC(C)S(=O)(=O)C1 (stereo unspecified) | -30.9% |
| Oc1ccc(CCC2CCNc3ccccc32)cc1 (stereo unspecified) | -1.85% |
| Cc1cccc(C)c1NC(=S)/N=C\c1c(O)[nH]c(=O)[nH]c1=O | -27.2% |
| CC1(C)CC(=O)C=C(N)C1 | -16.5% |
| Cc1cc(C)cc(OCC(=O)O)c1 | 10.2% |
| S=CN1CCCCC1 | -16.2% |
| CCC(C)C1CCC(O)CC1 (stereo unspecified) | 9.55% |
| CN(C)Cc1ccccn1 | -17% |
| COc1cc(C(=O)O)c(O)c(C(C)(C)C)c1 | 4.25% |

| SMILES | growth inhibition |
| --- | --- |
| CC(=O)NC(CCc1ccc(Cl)c(Cl)c1)c1cccc(O)c(=O)c1 (stereo unspecified) | 92% (active) |
| COC1OC(CO)C(OC)C(O)C1O (stereo unspecified) | 0.2% |
| CC1=CC(=Nc2ccc(N(C)C)cc2)C=C(C)C1=O | -21.1% |
| O=Cc1ccc(Cl)c(Cl)c1 | -9.5% |
| C=CC(=O)OC1CCC(C(C)(C)CC)CC1 (stereo unspecified) | 14.1% |
| ClCC(Cl)[C@@H]1CC2C=CC1C2 (stereo partly specified) | -3.65% |
| CC(=O)c1ccc(C)cc1 | 6.1% |
| Cc1nc(O)cc(=O)[nH]1 | -6.9% |
| C/C(Cc1ccccc1)=N\O | 3.1% |
| Nc1ncc([N+](=O)[O-])cn1 | -4.7% |
| Cn1c(=O)c2nc3c(=O)n(C)c(=O)n(C)c3nc2n(C)c1=O | -11.2% |
| ON1CCCC1 | -4.15% |
| CCOc1ccc2c(c1)c(C)cc(C)[n+]2CC | -41% |
| O=[N+]([O-])c1ccc2[nH]c(=S)n(/C=C(/c3ccc(Cl)cc3Cl)S(=O)(=O)Cc3ccc(Cl)cc3Cl)c2c1 | -13.8% |
| CN1C(=O)NC(c2ccc(Cl)cc2)(c2ccc(Cl)cc2)C1=O | 11.1% |
| CCOc1ccc(C(=O)O)cc1 | -12.8% |
| O=C1NC(=O)C(c2ccccc2)O1 (stereo unspecified) | -12.1% |
| O=c1[nH]c(=O)c2cc(Cl)cc(Cl)c2[nH]1 | -15.3% |
| CC1(C)OC2C(CO)OC(n3ccc(=O)[nH]c3=O)C2O1 (stereo unspecified) | 0.9% |
